High-throughput results from PubChem BioAssay.
CHO-K1 Ca PAM: nonselective activator or artifact in parental CHO-K1 calcium assay | ATP EC20, Fluo-8 calcium fluorescence; 0% at ATP EC20, 100% at ATP max | activation, % at 3 µM | 360,000 compounds, 0.02% hits | AID 602247;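 active = activation above the run cutoff, the mean activation of all test compounds plus 3 SD, cut at about 40% in these data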;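 note: peak over basal fluorescence ratio in a 140 s read after ATP addition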
CHRM1 agonist: human M1 muscarinic receptor agonism | AID 588814 | P11229 | activation, % at 3 µM | 360,000 compounds, 0.33% hits | CHO-K1 hM1, Fluo-8 calcium fluorescence, agonist mode; 0% DMSO, 100% acetylcholine EC100;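 active = activation above the run's mean compound activation plus 3 SD, cut at about 16% in these data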;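 note: peak over basal fluorescence ratio within a 140 s kinetic read after compound addition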
Target sequence (P11229 whole entry, looked up): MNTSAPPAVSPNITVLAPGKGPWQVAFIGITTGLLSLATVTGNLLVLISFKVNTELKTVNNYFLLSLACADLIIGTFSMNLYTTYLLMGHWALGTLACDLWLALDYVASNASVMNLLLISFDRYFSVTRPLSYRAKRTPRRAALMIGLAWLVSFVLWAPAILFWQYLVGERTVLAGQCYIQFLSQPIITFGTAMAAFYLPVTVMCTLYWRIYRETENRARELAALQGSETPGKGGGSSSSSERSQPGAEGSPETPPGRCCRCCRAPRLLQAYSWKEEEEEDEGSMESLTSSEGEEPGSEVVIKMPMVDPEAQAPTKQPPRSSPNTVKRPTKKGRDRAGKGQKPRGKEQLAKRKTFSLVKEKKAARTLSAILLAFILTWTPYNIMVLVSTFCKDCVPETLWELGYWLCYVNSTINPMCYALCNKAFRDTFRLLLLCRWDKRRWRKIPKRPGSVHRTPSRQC
CHO-K1 Ca antag: nonselective inhibitor or artifact in parental CHO-K1 cells; ATP-induced calcium, Fluo-8 fluorescence; inhibition, % at 3 µM; 360,000 compounds, 0.6% hits; AID 602250;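 active = inhibition above a per-plate cutoff, the plate's mean sample inhibition plus 3 SD, cut at about 24% in these data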;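 note: 0% = DMSO plus EC80 ATP and 100% = DMSO alone without ATP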
M1 antag: blocks human M1 muscarinic receptor; inhibition, % at 3 µM; P11229; CHO-K1 hM1, Fluo-8 calcium fluorescence, ACh EC80 antagonist; 360,000 compounds, 1.3% hits;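 active = percent inhibition above its own plate's cutoff, namely the mean of that plate's compound wells plus 3 SD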;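 note: peak over basal fluorescence ratio during 140 s after agonist addition; 0% = ACh EC80 plus DMSO and 100% = DMSO alone without agonist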
M1 PAM: positive allosteric modulators of human M1 muscarinic receptor. activation, % at 3 µM. P11229. AID 588819. CHO-K1 hM1, Fluo-8 calcium fluorescence, ACh EC20; 0% = ACh EC20, 100% = maximal ACh. 360,000 compounds, 0.088% hits; in the data active = activation above about 19%, passing the limit was not always enough
M1 ag parental: nonselective activator or artifact in parental CHO-K1 cells. Fluo-8 calcium fluorescence; scaled to maximal ATP response, vehicle zero. activation, % at 3 µM. 360,000 compounds, 0.48% hits. AID 602248; in the data active = activation above about 15%;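 note: untransfected CHO-K1 host cells lacking M1 receptor as counterscreen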
* hit, by the source's call. Compounds with a hit are over-represented: about 2.4% of the library has one in this group of screens.

SMILES	CHO-K1 Ca PAM	CHRM1 agonist	CHO-K1 Ca antag	M1 antag	M1 PAM	M1 ag parental
CCCNC(=O)c1nnsc1S(=O)c1ccc(Cl)cc1 (stereo unspecified)	23	-5	-3	5	-4	8
CCOC(=O)c1c(NC(=S)N2CCN(C)CC2)sc2c1CCN(C(=O)OCC)C2	5	23*	-16	-12	15	0
CC(=O)c1cccc(CN2CCN(Cc3ccc(F)cc3)C(CCO)C2)c1 (stereo unspecified)	9	-12	10	4	-2	0
CN1CCN(CC/C=C2/c3ccccc3Sc3ccc(S(=O)(=O)N(C)C)cc32)CC1	-6	-5	7	-15	-8	1
O=C(N1CCOCC1)C1(c2ccc(Cl)cc2)CCCC1	16	-4	-13	-5	9	1
CNC(=O)N1c2ccccc2CCc2ccccc21	10	-2	-7	-11	3	0
CCCCCOc1ccc(NC(=O)C(=O)NCC2CCCN2CC)cc1 (stereo unspecified)	-18	-14	25*	8	-14	0
COc1cccc(CNC(=O)CCCNS(=O)(=O)c2cccs2)c1	-1	-2	42*	2	-1	2
CC1CN(c2nc3ccccc3nc2SCC(=O)Nc2cccc(C(F)(F)F)c2)CC(C)O1 (stereo unspecified)	11	-1	-11	7	-3	0
Clc1ccc(SCCOCCN2CCCCC2)cc1	17	-11	-7	28*	-22	2
CC(C)(C)c1ccc(OCCCNC2CCCC2)cc1	-8	-10	16	22*	-30	4
CC(=O)NCCNc1nc(NCc2ccccc2)nc2ccsc12	-11	32*	9	8	-27	10
Cn1c(CN2CCCC2)nc2cc(NC(=O)c3ccco3)ccc21	1	-7	-3	0	2	0
COc1ccc(NC(=O)CSc2nnc(-c3ccoc3C)n2CC2CCCO2)cc1 (stereo unspecified)	4	0	-4	27*	1	0
CC(O)(c1ccncc1)c1nc(-c2cccc(C(F)(F)F)c2)cs1 (stereo unspecified)	5	-2	6	30*	-11	7
CN(C)S(=O)(=O)c1cccc(NC(=O)COc2ccccc2C(=O)Nc2ccccc2)c1	9	2	-5	41*	-23	2
O=C(CSc1cn(Cc2cccc(F)c2)c2ccccc12)NCc1ccc(F)cc1	6	-5	5	31*	-13	4
CCC(C(=O)Nc1cccc(S(=O)(=O)N(C)c2ccccc2)c1)c1ccccc1 (stereo unspecified)	-11	-3	-3	5	-6	1
CCOC(=O)c1[nH]c(C)c(CN(C(C)=O)c2ccc(OCC)cc2)c1C	24	-14	-6	26*	-29	1
COc1ccccc1NS(=O)(=O)c1cccc(NC(=O)Nc2cccc(Cl)c2)c1	-12	-3	34*	19	-10	12
O=C(CSc1ccc2nnc(-c3cccnc3)n2n1)NCc1ccc2c(c1)OCO2	12	-10	-4	64*	-27	0
Cc1ccc(C2N(c3ccc(F)cc3)C(=O)C3CCCN32)cc1 (stereo unspecified)	19	-8	-1	-9	6	0
Cc1cc(/C=N/n2cnnc2)c(C)n1-c1ccc(OCc2ccccc2F)cc1	-9	-9	18	45*	-27	8
CCN(CC)CCN(Cc1cc2cc3c(cc2[nH]c1=O)OCO3)C(=S)NC	-15	-8	0	-10	4	0
O=C(CCn1c(=O)c2sccc2n(CC(=O)OCc2ccccc2)c1=O)NCc1ccco1	7	-6	2	17	-7	6
SMILES	CHO-K1 Ca PAM	CHRM1 agonist	CHO-K1 Ca antag	M1 antag	M1 PAM	M1 ag parental
COc1ccc(-c2nn(-c3ccccc3)cc2CNC[C@H]2O[C@@H](n3cnc(C(N)=O)n3)[C@H](O)[C@@H]2O)cc1	1	2	-5	-24	18	0
CCOc1cc(C(=S)N2CCOCC2)cc(Br)c1OS(=O)(=O)c1ccccc1	2	-4	-2	-10	4	0
COc1ccc(-c2n[nH]c(=S)n2-c2ccc3c(c2)OCCO3)cc1	15	-5	-5	-5	5	0
Cc1cc(C)nc(-n2nc(C)cc2NC(=O)CN2CCC(C)CC2)n1	6	-7	0	-13	20*	0
CCN(c1ccccc1)S(=O)(=O)c1cccc(C(=O)Nc2cccc(C)n2)c1	0	-6	0	-10	1	1
COc1ccc(S(=O)(=O)N2CCN(C(=O)c3cc(C)nc4ccccc34)CC2)cc1OC	-2	-9	-7	3	-3	1
COC(=O)c1sccc1NC(=O)Nc1ccc(Cl)c(Cl)c1	-7	-1	29*	30	-8	1
O=C(C[C@H]1C[C@H](C(=O)N2CCCCC2)[C@@]2(CCc3ccccc3)c3[nH]c4ccc(Cl)cc4c3CCN2C1=O)NCCC1=CCCCC1	-11	-1	26*	21	-11	0
COC(=O)c1sc(NC(=O)CSc2nnnn2-c2ccc(C)cc2C)nc1C	-6	1	26*	-6	9	0
CSc1ccccc1NS(=O)(=O)c1ccccc1	-8	-2	25*	-4	8	0
O=C(Nc1ccc(N2CCOCC2)cc1)Nc1ccc(Cl)c(Cl)c1	-16	4	33*	55*	-33	13
OC[C@@H]1CN(Cc2ccncc2)C[C@H](n2cnc3c(N4CCCC4)ncnc32)O1	10	2	-13	-5	4	1
O=C(N[C@@H](Cc1ccccc1)C(=O)N1CCC2(CC1)NCCc1[nH]cnc12)c1cccc(Br)c1	-17	-5	-2	39*	-18	0
CCCCN(C(=O)c1ccc(OC)c([N+](=O)[O-])c1)c1c(N)n(CCC)c(=O)[nH]c1=O	-14	-4	-9	-1	0	0
C=CCn1c(SC)nnc1-c1ccc2ncccc2c1	15	2	2	-7	7	17*
Cc1cccc(/C=N/NC(=O)c2cc(C3CC3)nc3ccccc23)n1	-13	6	26*	-12	19	0
Cn1c(N)c(C(=O)COC(=O)c2cccc(S(=O)(=O)N3CCCCC3)c2)c(=O)n(C)c1=O	-10	-7	29*	0	-3	0
COc1cc(/C=C2\C(=O)N(c3cccc(C(=O)O)c3)N=C2C)ccc1OCc1ccccc1	-10	-3	-1	-8	3	0
Cc1ccc(C(C(=O)NC2CCCCC2)N(Cc2ccccc2)C(=O)Cc2c[nH]c3ccccc23)o1 (stereo unspecified)	19	-6	5	8	-7	19*
